Calls of active or inactive are those of the source. The calls were made as follows: active = hit-call score of the fitted dose curve at least 0.9, where 1 is the maximum; inactive = score below 0.9.
Legend:
[1] = ATG_CMV_CIS: Attagene CIS-FACTORIAL HepG2 Assay for human CMV (Internal Marker) (AID 2282928); conditions: HepG2 CMV promoter reporter, transcription factor profiling; actives raise or lower the signal;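 also: endpoint acts as a background internal control marker rather than a target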
Method in brief: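 Fluorescence intensity of RT-PCR-derived reporter fragments, resolved by capillary electrophoresis, gives the signal. HepG2 liver cells bearing transfected cis-element reporters were treated 24 h; activity in either direction was fit relative to DMSO-treated controls.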

[2] = ATG_DR4_LXR_CIS: Attagene CIS-FACTORIAL HepG2 Assay for human Liver X Receptor (LXR), DR4 submotif (AID 2282929); conditions: HepG2 Attagene DR4 cis-reporter, mRNA transcription; actives raise or lower the signal
Method in brief: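 Total RNA from 24 h-treated, MRTU-transfected HepG2 cells underwent reverse transcription, PCR, fluorescent primer extension and restriction digestion before capillary electrophoresis. Both increases and decreases in reporter signal were fitted against DMSO.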

[3] = ATG_AP_1_CIS: Attagene CIS-FACTORIAL HepG2 Assay for human Activator Protein 1 (AP-1) (AID 2282931); conditions: HepG2 Attagene cis-factorial AP-1 reporter mRNA; actives raise or lower the signal
Method in brief: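 HepG2, transient cis-reporter transfection; 24 h; readout RT-PCR/CE fluorescence; DMSO baseline, gain and loss fitted.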

[4] = target: Transcription factor E2F1 (Homo sapiens) (UniProt Q01094); experiment: ATG_E2F_CIS: Attagene CIS-FACTORIAL HepG2 Assay for human E2F Transcription Factor 1 (AID 2282935); conditions: HepG2 Attagene cis-reporter, E2F reporter RNA transcripts; actives raise or lower the signal
Sequence of Transcription factor E2F1 (Homo sapiens) (Q01094 whole entry, looked up): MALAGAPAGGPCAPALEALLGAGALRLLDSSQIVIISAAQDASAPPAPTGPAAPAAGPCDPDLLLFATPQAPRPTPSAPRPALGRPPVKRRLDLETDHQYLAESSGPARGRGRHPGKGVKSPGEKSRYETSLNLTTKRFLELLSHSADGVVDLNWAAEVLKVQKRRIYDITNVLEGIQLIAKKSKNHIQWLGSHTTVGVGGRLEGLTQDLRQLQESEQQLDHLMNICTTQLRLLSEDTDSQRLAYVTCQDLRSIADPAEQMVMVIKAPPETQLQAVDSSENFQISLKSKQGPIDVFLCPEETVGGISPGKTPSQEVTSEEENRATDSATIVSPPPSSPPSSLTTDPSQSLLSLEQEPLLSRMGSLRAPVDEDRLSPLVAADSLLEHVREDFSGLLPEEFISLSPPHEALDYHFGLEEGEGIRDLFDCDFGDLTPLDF
Method in brief: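 Fluorescent RT-PCR products, digested with HpaI for 2 h at 37 C, are separated by capillary electrophoresis. Source RNA comes from transfected HepG2 cultures treated for 24 h.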

[5] = ATG_E_Box_CIS: Attagene CIS-FACTORIAL HepG2 Assay for human Enhancer Box (E-box) (AID 2282936); conditions: HepG2 E-box cis-reporter transcription, actives raise or lower the signal
Method in brief: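 Fluorescent reporter fragments separated by capillary electrophoresis gave the signal; mRNA came from HepG2 cells transfected with cis-element reporters and treated 24 h. Curves fitted bidirectionally relative to DMSO controls.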

[6] = ATG_M_19_CIS: Attagene CIS-FACTORIAL HepG2 Assay for M19 Transcription Factor (Internal Marker) (AID 2282939); conditions: HepG2 Attagene CIS-FACTORIAL M19 internal marker reporter; actives raise or lower the signal
Method in brief: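 HepG2 cells transiently transfected with cis-regulated multiplexed reporter units, dosed 24 h. Reporter mRNA quantified by RT-PCR and capillary electrophoresis; internal background marker fitted bidirectionally versus DMSO.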

[7] = ATG_FoxO_CIS: Attagene CIS-FACTORIAL HepG2 Assay for human Forkhead box O (FoxO) (AID 2282943); conditions: HepG2 Attagene cis-reporter, FoxO element, mRNA; actives raise or lower the signal
Method in brief: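 Human hepatoma HepG2 cells carry transiently introduced reporter transcription units controlled by cis promoter elements. Chemical treatment lasted 24 h, and mRNA signal was compared with DMSO.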

[8] = ATG_GATA_CIS: Attagene CIS-FACTORIAL HepG2 Assay for human GATA Binding Protein (AID 2282944); conditions: HepG2 GATA cis-element reporter, Attagene multiplex mRNA; actives raise or lower the signal
Method in brief: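 HepG2 cells transiently transfected with multiplexed cis-element reporter units measure endogenous GATA activity; after 24 h compound exposure, reporter mRNA quantified by RT-PCR and capillary electrophoresis. Changes fitted in both directions vs DMSO.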

[9] = ATG_GLI_CIS: Attagene CIS-FACTORIAL HepG2 Assay for human Zinc Finger Protein GLI1 (AID 2282945); conditions: HepG2, Attagene cis-factorial reporter mRNA, GLI element; actives raise or lower the signal
Method in brief: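 Bidirectional curve fits relative to DMSO, using reporter mRNA levels from RT-PCR plus capillary electrophoresis. Cells were HepG2 transiently carrying cis-regulated reporter constructs, harvested 24 h after dosing.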

[10] = ATG_M_32_CIS: Attagene CIS-FACTORIAL HepG2 Assay for M32 Transcription Factor (Internal Marker) (AID 2282949); conditions: HepG2 Attagene cis-factorial M32 reporter, mRNA; actives raise or lower the signal;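 also: background control marker of the multiplexed CIS panel rather than a real target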
Method in brief: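 Using DMSO as baseline, bidirectional curve fits were applied to reporter mRNA signals. These came from transiently transfected HepG2 cells exposed for 24 h, with RNA analysed by RT-PCR, FAM primer extension, HpaI digestion and CE.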

[11] = ATG_M_06_CIS: Attagene CIS-FACTORIAL HepG2 Assay for M06 Transcription Factor (Internal Marker) (AID 2282950); conditions: HepG2 Attagene CIS-FACTORIAL M06 internal marker reporter; actives raise or lower the signal
Method in brief: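 Internal background marker within multiplexed cis-reporter HepG2 system. Cells transiently transfected, dosed 24 h; reporter mRNA measured by RT-PCR, HpaI digestion and capillary electrophoresis. Bidirectional fit relative to DMSO.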

[12] = target: Paired box protein Pax-6 (Homo sapiens) (UniProt P26367); experiment: ATG_Pax6_CIS: Attagene CIS-FACTORIAL HepG2 Assay for human Paired Box 6 (PAX6) (AID 2282956); conditions: HepG2 CIS-FACTORIAL PAX6 reporter transcription, RNA readout; actives raise or lower the signal
Sequence of Paired box protein Pax-6 (Homo sapiens) (P26367 whole entry, looked up): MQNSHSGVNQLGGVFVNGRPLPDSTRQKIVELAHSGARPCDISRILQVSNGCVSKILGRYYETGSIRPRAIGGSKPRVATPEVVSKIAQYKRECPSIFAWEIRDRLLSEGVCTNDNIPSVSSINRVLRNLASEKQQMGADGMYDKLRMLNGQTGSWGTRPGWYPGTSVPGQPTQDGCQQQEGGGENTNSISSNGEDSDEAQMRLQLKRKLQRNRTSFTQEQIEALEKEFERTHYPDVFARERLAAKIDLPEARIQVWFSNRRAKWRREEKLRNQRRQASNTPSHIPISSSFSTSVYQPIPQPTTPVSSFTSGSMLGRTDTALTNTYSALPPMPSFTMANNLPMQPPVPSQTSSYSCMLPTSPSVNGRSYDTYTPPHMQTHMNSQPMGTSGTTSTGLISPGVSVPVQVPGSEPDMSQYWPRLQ
Method in brief: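 Values derive from bidirectional curve fitting of reporter mRNA signal relative to DMSO. HepG2 cells bearing transfected cis-regulated MRTUs were exposed for 24 h; transcripts were read by RT-PCR and capillary electrophoresis.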

[13] = ATG_Sox_CIS: Attagene CIS-FACTORIAL HepG2 Assay for human SRY-box transcription factor (SOX) (AID 2282960); conditions: HepG2 Attagene cis-factorial SOX reporter, mRNA; actives raise or lower the signal
Method in brief: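 HepG2, cis reporter units, 24 h exposure. Reporter mRNA: RT-PCR → FAM labelling → HpaI → CE fluorescence. Bidirectional fit vs DMSO.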

[14] = target: Signal transducer and activator of transcription 3 (Homo sapiens) (UniProt P40763); experiment: ATG_STAT3_CIS: Attagene CIS-FACTORIAL HepG2 Assay for human Signal Transducer and Activator of Transcription 3 (STAT3) (AID 2282963); conditions: HepG2, Attagene cis-factorial STAT3 reporter transcription; actives raise or lower the signal
Sequence of Signal transducer and activator of transcription 3 (Homo sapiens) (P40763 whole entry, looked up): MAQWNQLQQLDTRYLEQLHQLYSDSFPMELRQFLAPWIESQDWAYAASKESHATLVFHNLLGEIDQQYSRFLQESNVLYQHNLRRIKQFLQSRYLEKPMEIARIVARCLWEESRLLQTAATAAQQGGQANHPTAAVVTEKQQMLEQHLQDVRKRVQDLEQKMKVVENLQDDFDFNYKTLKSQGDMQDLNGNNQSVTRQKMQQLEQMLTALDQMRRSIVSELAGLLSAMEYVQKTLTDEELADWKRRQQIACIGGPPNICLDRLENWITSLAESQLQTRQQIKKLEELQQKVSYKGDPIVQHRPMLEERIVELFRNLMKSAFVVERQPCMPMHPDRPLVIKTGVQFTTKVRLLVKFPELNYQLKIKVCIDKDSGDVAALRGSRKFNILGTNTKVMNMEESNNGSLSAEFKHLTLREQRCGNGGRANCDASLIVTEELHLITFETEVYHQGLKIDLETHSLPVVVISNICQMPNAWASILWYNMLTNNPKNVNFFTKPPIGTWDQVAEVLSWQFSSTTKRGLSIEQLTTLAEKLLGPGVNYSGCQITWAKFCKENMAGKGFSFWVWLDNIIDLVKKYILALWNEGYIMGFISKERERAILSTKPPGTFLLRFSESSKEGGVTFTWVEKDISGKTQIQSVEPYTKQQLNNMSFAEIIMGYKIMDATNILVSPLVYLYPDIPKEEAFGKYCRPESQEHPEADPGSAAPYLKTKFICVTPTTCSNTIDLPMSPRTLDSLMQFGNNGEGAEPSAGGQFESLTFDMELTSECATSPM
Method in brief: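 Cis-factorial format: endogenous transcription factors in HepG2 drive transfected reporter units. After 24 h treatment, reporter RNA was reverse-transcribed, amplified, FAM-labelled and HpaI-digested before CE analysis; activity scored in both directions against DMSO.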

[15] = ATG_TCF_b_cat_CIS: Attagene CIS-FACTORIAL HepG2 Assay for human T-Cell-Factor with beta-catenin (TCF/b-cat) (AID 2282965); conditions: HepG2 TCF/beta-catenin cis-reporter transcription, actives raise or lower the signal
Method in brief: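 Measured: reporter mRNA in HepG2 transiently transfected with cis-promoter reporter units, 24 h after chemical addition. Fitting was bidirectional, DMSO as negative control.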

[16] = ATG_TAL_CIS: Attagene CIS-FACTORIAL HepG2 Assay for human TAL Basal Promoter (AID 2282966); conditions: HepG2 Attagene cis-factorial TAL promoter reporter; actives raise or lower the signal;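 also: background control endpoint measuring basal TAL promoter reporter mRNA not a specific factor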
Method in brief: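 Basal-promoter background-control endpoint from a multiplexed HepG2 reporter panel. Cells were exposed 24 h, then reporter mRNA was read by RT-PCR/CE fluorescence and fitted in both directions relative to DMSO.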

[17] = ATG_TGFb_CIS: Attagene CIS-FACTORIAL HepG2 Assay for human Transforming Growth Factor (TGF) (AID 2282967); conditions: HepG2 Attagene CIS TGFb reporter, mRNA transcription; actives raise or lower the signal
Method in brief: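 HepG2 cells transiently transfected with cis-promoter-driven multiple reporter units measure endogenous TF activity; reporter mRNA quantified at 24 h by RT-PCR, FAM labeling, HpaI digestion and capillary electrophoresis. Bidirectional fit vs DMSO.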

[18] = target: Transcriptional activator Myb (Homo sapiens) (UniProt P10242); experiment: ATG_Myb_CIS: Attagene CIS-FACTORIAL HepG2 Assay for human Myeloblastosis (Myb) Proto-Oncogene Transcription Factor (AID 2282986); conditions: HepG2 Attagene CIS-FACTORIAL Myb reporter transcription; actives raise or lower the signal
Sequence of Transcriptional activator Myb (Homo sapiens) (P10242 whole entry, looked up): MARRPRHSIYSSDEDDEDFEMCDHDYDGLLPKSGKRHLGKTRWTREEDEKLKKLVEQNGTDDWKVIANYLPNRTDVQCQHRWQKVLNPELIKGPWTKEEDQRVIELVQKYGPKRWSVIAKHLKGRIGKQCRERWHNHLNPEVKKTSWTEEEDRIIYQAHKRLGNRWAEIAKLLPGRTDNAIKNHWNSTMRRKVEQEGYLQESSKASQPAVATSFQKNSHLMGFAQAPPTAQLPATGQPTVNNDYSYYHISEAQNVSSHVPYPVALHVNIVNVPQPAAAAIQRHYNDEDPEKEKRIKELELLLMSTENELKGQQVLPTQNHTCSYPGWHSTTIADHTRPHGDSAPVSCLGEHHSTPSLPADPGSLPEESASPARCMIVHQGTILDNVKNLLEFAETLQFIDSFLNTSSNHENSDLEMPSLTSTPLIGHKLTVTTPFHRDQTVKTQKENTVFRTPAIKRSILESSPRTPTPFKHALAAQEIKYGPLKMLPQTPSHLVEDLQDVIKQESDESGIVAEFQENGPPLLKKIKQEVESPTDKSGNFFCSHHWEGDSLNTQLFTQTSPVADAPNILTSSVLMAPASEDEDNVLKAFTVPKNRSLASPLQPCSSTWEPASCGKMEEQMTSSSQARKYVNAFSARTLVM
Method in brief: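 After 24 h of compound dosing, total RNA from transfected HepG2 cells is reverse-transcribed and the reporter sequences amplified, labeled and separated by capillary electrophoresis. Values come from bidirectional fitting against DMSO.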

[19] = target: Myc proto-oncogene protein (Homo sapiens) (UniProt P01106); experiment: ATG_Myc_CIS: Attagene CIS-FACTORIAL HepG2 Assay for human Myelocytomatosis (Myc) Proto-Oncogene Transcription Factor (AID 2282990); conditions: HepG2, Attagene cis-reporter transcription factor activity; actives raise or lower the signal
Sequence of Myc proto-oncogene protein (Homo sapiens) (P01106 whole entry, looked up): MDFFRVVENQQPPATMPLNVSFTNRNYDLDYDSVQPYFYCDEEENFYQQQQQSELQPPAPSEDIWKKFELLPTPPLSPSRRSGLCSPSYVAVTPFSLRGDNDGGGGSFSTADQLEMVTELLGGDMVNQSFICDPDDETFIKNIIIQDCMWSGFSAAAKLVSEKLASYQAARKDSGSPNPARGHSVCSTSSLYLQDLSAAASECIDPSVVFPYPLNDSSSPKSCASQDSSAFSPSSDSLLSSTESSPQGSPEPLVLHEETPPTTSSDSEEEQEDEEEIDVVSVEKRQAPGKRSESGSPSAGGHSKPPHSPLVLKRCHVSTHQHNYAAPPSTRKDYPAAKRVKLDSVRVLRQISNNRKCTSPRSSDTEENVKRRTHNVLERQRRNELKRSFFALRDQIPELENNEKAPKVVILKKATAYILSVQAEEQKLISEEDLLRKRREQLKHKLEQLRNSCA
Method in brief: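 Cells of the HepG2 human liver line bear multiple cis-driven reporter transcription units. Reporter mRNA after 24 h exposure is reverse-transcribed, amplified, labelled and resolved by capillary electrophoresis, with gain- or loss-of-signal fitting relative to DMSO.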

[20] = ATG_Oct_MLP_CIS: Attagene CIS-FACTORIAL HepG2 Assay for human Octamer-Binding Transcription Factor (Oct) (AID 2282993); conditions: HepG2 Attagene cis-factorial Oct reporter, mRNA; actives raise or lower the signal
Method in brief: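 HepG2 cells transiently transfected with cis-element-driven reporter transcription units (endogenous TF activity); 24 h compound exposure. Reporter mRNA quantified by RT-PCR, 6-FAM labelling, HpaI digestion and capillary electrophoresis; bidirectional fit versus DMSO baseline.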

Measured: AC50

CCCC(=O)OC
inactive: all assays above

CCCN[C@H]1CCc2nc(N)sc2C1
inactive: all assays above

O=C(CC(C(=O)OC1CCCCC1)S(=O)(=O)O)OC1CCCCC1 (stereo not drawn)
inactive: all assays above

Sc1nc2ccccc2s1
inactive: all assays above

CCC(C)C1N=C(C)C(C)S1 (stereo not drawn)
inactive: all assays above

CN(C)N=Nc1ccccc1
inactive: all assays above

C=CCOC(=O)C(=C)C
inactive: all assays above

O=C1NC(=O)[C@@H]2CC=CC[C@H]12
inactive: all assays above

O=C(O)c1cc(Cl)cc(Cl)c1O
inactive: all assays above

CCO[Si](OCC)(OCC)c1ccccc1
inactive: all assays above

CCCCNC(N)=O
inactive: all assays above

[O-][n+]1ccc(Cl)cc1
inactive: all assays above

CC1=C(CC(=O)O)c2cc(F)ccc2/C1=C\c1ccc(S(C)=O)cc1 (stereo not drawn)
active: [5] 43.4 µM
inactive: all other assays above

CCCCCCCCCC/C=C/C1CC(=O)OC1=O (stereo not drawn)
active: [17] 100 µM
inactive: all other assays above

Cc1ccnc(N)c1
inactive: all assays above

CC/C=C/CCO
inactive: all assays above

CC[N+](CC)(CC(=O)Nc1c(C)cccc1C)Cc1ccccc1
inactive: all assays above

O=C(Oc1ccccc1)c1ccccc1
inactive: all assays above

C=C(C)C(=O)OCCCCCC
inactive: all assays above

O=C(O)/C=C\C(=O)O
inactive: all assays above

O=C(C1CCCCC1)N1CC(=O)N2CCc3ccccc3C2C1 (stereo not drawn)
not listed: [2]
inactive: all other assays above

CCOC(=O)c1ccccc1
active: [2] 128 µM
inactive: all other assays above

CC(=O)OC(C)(C)Cc1ccccc1
inactive: all assays above

CCCCC(CC)COC(=O)CS (stereo not drawn)
inactive: all assays above

Nc1nnc(-c2ccc([N+](=O)[O-])o2)o1
active: [3] 33.4 µM | [19] 12 µM
inactive: all other assays above

O=C1NC(=O)C2CC=CCC12 (stereo not drawn)
inactive: all assays above

CCCCCCCCCCCCCCCCCC[N+](C)(C)C
inactive: [1] | [3] | [4] | [6] | [11]
active: [2] 6.61 µM | [5] 6.9 µM | [7] 42 µM | [8] 38.7 µM | [9] 43.6 µM | [10] 39.2 µM | [12] 5.86 µM | [13] 40.7 µM | [14] 44 µM | [15] 16.5 µM | [16] 39.2 µM | [17] 6.12 µM | [18] 6.05 µM | [19] 41.5 µM | [20] 6.14 µM

COc1ccc2ccccc2c1
not listed: [3]
inactive: all other assays above

CCCCCCCCCCCCCC
inactive: all assays above
